The source of these data is PubChem BioAssay AID651599 (National Center for Advancing Translational Sciences (NCATS), 2012).

Records with an inconclusive call do not appear. Active and inactive are the calls of the source. Calls follow the shape of the dose curve; as a rule, active = well fitted inhibition curve with a large enough effect; inconclusive = small, poorly fitted or top-dose-only effect; inactive = no such curve, though single readings can be large or run the other way.
% is scaled to controls: 0 for no effect and ±100 for the full control effect; potency is read from the fitted curve at half-maximal effect.

This test deals with Tumor susceptibility gene 101 protein (Homo sapiens) (UniProt Q99816). The test is described as follows: qHTS Assay for Iinhibitors of HIV-1 Budding by Blocking the Interaction of PTAP/TSG101: Hit Validation in TR assay. The note with it: Tsg101 binding domain + Texas Red-labeled PTAP peptide, fluorescence polarization, 20 min; series mostly up to 57.5 µM; activity change, negative = inhibition: at the top concentration. A digest of the protocol: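 Fluorescence polarization: Tsg101 binding domain (10 uM final) with Texas Red-labelled PTAP peptide (50 nM final) in HEPES pH 7.5, 0.15 M NaCl, Tween 20, EDTA, TCEP; 20 min binding at room temperature after compound addition.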
Tumor susceptibility gene 101 protein (Homo sapiens), sequence (Q99816 whole entry, looked up, the tested form may be a part): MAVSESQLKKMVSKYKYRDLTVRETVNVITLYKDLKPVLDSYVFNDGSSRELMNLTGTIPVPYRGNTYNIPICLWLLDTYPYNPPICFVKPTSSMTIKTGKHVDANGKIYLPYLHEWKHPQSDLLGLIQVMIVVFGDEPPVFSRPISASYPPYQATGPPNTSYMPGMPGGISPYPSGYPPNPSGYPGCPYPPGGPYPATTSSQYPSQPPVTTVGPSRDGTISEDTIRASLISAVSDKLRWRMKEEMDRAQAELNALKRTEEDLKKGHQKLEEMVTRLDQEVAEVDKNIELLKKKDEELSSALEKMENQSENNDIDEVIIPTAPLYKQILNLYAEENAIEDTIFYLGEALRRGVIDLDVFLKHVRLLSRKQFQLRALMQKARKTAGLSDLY
A general note: qHTS replaces the single test concentration by a dilution series.
Regarding `CCOC(=O)N1CCN(c2nc3ccccc3nc2C(C#N)S(=O)(=O)c2ccc(C)cc2)CC1` (centres undefined), the “activity change, negative = inhibition” value was 156% (inactive).
For the compound `O=C1CCN2C=Nc3cccc4ccc1c2c34`, the “activity change, negative = inhibition” value is -14.5% (inactive).
For the compound `Cc1ccc(N2C3=C(C(=O)CC(C)(C)C3)C(c3cn(C)nc3C)C3=C2CC(C)(C)CC3=O)cc1`, the “activity change, negative = inhibition” value is -1.93% (inactive).
The same measure, in the same setting: in the case of `Cc1cccc(N2C(=O)c3cccc4c(N)ccc(c34)C2=O)c1` it was -25.6% (inactive); in that of `Cc1ccc(N=Cc2c(O)ccc3ccccc23)cc1F`, 18.9% (inactive).
Still for that read-out and setting: in the case of `Cc1nn(-c2ccccc2)c(N2CCCC2)c1/C=C1\N=C(c2ccc(F)cc2)OC1=O` it was -23% (inactive); in that of `COc1ccc(-c2cc(C(=O)N3CC(C)CC(C)C3)c3ccccc3n2)cc1OC` (centres undefined), -13.2% (inactive); in that of `Cc1cc(C)n2nc3nc4c(cc3c2n1)CCCC4`, -6.13% (inactive).
For `CN1c2ccc(C=O)c3c(C=O)ccc(c23)N(C)C1(C)C`, the “activity change, negative = inhibition” value was 1.18% (inactive).
On to `COc1ccc2nc3ccccc3nc2c1NC(=O)c1ccc(Cl)cc1Cl`, for which the “activity change, negative = inhibition” value was -19.7% (inactive).
In the case of `CN(C)CCNc1ccc2ncn3c4ccc(O)cc4c(=O)c1c23`, the “activity change, negative = inhibition” value is -0.118% (inactive).
Consider `CCN(CC)C(=O)Cn1c(=O)c2ccccc2n2c(=S)sc(-c3cccc(C)c3)c12`, for which the “activity change, negative = inhibition” value is 56.1% (inactive).
On to `O=C(NCc1cccc(C(F)(F)F)c1)c1cccc2c1C(=O)c1ccc(N3CCC(Cc4ccccc4)CC3)cc1S2(=O)=O`, for which the “activity change, negative = inhibition” value is -7.43% (inactive).
Same read-out and setting: in the case of `Cc1ccc[n+](-c2nc([O-])sc2/C=N/Nc2ccc([N+](=O)[O-])cc2)c1` it was 11.8% (inactive); in that of `O=C(Nc1nc2c(s1)CN(Cc1ccccc1)CC2)c1cccc(S(=O)(=O)N2CCc3ccccc32)c1`, 19.5% (inactive); in that of `Cc1ccccc1-n1c(SCc2c(C)noc2C)nnc1-c1cccnc1`, -5.65% (inactive).
As for `CC(C)(C)C(=O)c1sc2nc(-c3cccs3)cc(C(F)(F)F)c2c1N`, the “activity change, negative = inhibition” value is -10.8% (inactive).
`CNc1c2cccc(C)c2nc2c(C(=O)NCCN(C)C)cccc12`: the “activity change, negative = inhibition” value is -2.06% (inactive).
As to `c1ccc(-c2cnn3c(-c4ccccc4)c(-c4ccccc4)nc3n2)cc1`, the “activity change, negative = inhibition” value was 50.1% (inactive).
`CCOC(=O)c1cc2n(c1N)-c1ccccc1C2=O`: the “activity change, negative = inhibition” value is 2.6% (inactive).
On to `CCOc1ccc(S(=O)(=O)N2CCc3cc(OC)c(OC)cc3C2)cc1`, for which the “activity change, negative = inhibition” value is 1.06% (inactive).
On the same count and under the same terms, the figure for `O=C(NCCc1ccc(F)cc1)c1cccc2c1C(=O)c1ccc(N3CCC(Cc4ccccc4)CC3)cc1S2(=O)=O` is 181% (inactive).
As to `O=C(O)[C@@H]1[C@H]2C[C@H]3c4[nH]c5ccccc5c4CCN3C[C@@H]2CC[C@@H]1O`, the Potency was 13 µM (active).
In the case of `CCOC(=O)/C(C#N)=C(C)/C=C1\Sc2ccccc2N1CC`, the “activity change, negative = inhibition” value was 23.7% (inactive).
As to `Nc1ccc2nc3c(=O)[nH]c(=S)[nH]c3nc2c1`, the “activity change, negative = inhibition” value was -13% (inactive).
As for `CCC1(c2ccccc2)NC(=O)N(CC(=O)Nc2ccc(OC)nc2)C1=O` (centres undefined), the “activity change, negative = inhibition” value was 6.88% (inactive).
Consider `N#C/C(=C\C=C\c1ccccc1)c1nc(-c2ccc3c(c2)OCO3)cs1`, for which the “activity change, negative = inhibition” value is 62.8% (inactive).
As to `CCN(CC)c1ccc(/C=C(\C#N)C(=O)NCc2ccccc2)cc1`, the “activity change, negative = inhibition” value was -2.84% (inactive).
Same read-out and setting: in the case of `Cc1ccc(C2C3CN(C(C)C)CC=C3C(C#N)=C(N)C2(C#N)C#N)cc1` (centres undefined) it was 5.49% (inactive); in that of `CSC1=NSC2=NC(=O)/C(=C/c3coc4ccc(O)cc4c3=O)C(=N)N12`, -29.3% (inactive); in that of `COc1ccccc1N1C(C)=CC(=C(C#N)c2nc3ccccc3s2)C=C1C`, 28.4% (inactive).
Turning to `O=C(OCCN1C(=O)c2cccc3c(N4CCOCC4)ccc(c23)C1=O)c1cccc(Cl)c1`, the “activity change, negative = inhibition” value was -22.4% (inactive).
As for `COc1ccccc1N1C(=O)C2C(C(=O)c3ccccc3)=NN(c3ccc(C)cc3)C2C1=O` (centres undefined), the “activity change, negative = inhibition” value is 24.6% (inactive).
Take `CCOc1ccc(Cn2c3ccc(OC)cc3c3nc4ccccc4nc32)cc1`: the “activity change, negative = inhibition” value was 22.9% (inactive).
Consider `Nc1ccc2nc(-c3ccccc3)c(-c3ccccc3)nc2c1`, for which the “activity change, negative = inhibition” value was -4.17% (inactive).
Consider `O=c1c(-c2cc3ccccc3o2)[n+]([O-])c2ccccc2n1OCc1ccccn1`, for which the “activity change, negative = inhibition” value is 202% (inactive).
On to `Cc1cc2nc3c(=O)n(CCc4ccccc4)c(=O)[nH]c3nc2cc1N`, for which the “activity change, negative = inhibition” value is -0.59% (inactive).
The same measure, in the same setting: the figure for `CN1/C(=C\C=C2/C(=O)Oc3ccccc3C2=O)C(C)(C)c2ccccc21` is 14.8% (inactive); for `O=C1c2cccc3c([N+](=O)[O-])ccc(c23)C(=O)N1c1ccc(Cl)cn1` it is -5.67% (inactive).
